Laboratory results published in PubChem BioAssay.
For part of these data: Potency and affinity values are given separately. Activity calls are given as the source filed them.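 The calls were made as follows, unless noted: active = calcium signal cut by more than 3 SD below the full-agonist control yet still positive, in both repeats and the earlier primary screen; inactive = the rest.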

Columns and labels:
[1] = tested on: TRPC4 beta (transient receptor potential cation channel C4), mouse; experiment: activators of mouse TRPC4 channel, confirmation, cell-based, Fluo4 calcium, HEK293 TRPC4beta/mu-opioid, duplicates, 10 µM (AID 2426;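 active = fluorescence ratio normalized to control raised more than 50% in primary screen plus both repeat runs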); conditions: Fluo4 calcium fluorescence, at 10 µM; active compounds read high
[2] = tested on: transient receptor potential cation channel C4 beta (TRPC4), mouse; experiment: activators of mouse TRPC4 channel, confirmation, cell-based, second round, Fluo4, HEK293 TRPC4beta/mu-opioid, 1 µM (AID 2461;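 active = primary screen active and over 50% activation in each of two duplicate runs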); conditions: Fluo4 calcium fluorescence, at 1 µM; active compounds read high
[3] = tested on: TRPC4 (transient receptor potential cation channel C4 beta), mouse; experiment: positive allosteric modulators of mouse TRPC4, confirmation, cell-based, second round, Fluo-4, HEK293 TRPC4beta/mu-opioid, 1 µM (AID 2554;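 active = primary screen hit whose fluorescence ratio, in both repeats, exceeds the weak agonist control mean by 3 SD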); conditions: DAMGO EC20, Fluo-4 calcium flux, at 1 µM; active compounds read high
[4] = tested on: TRPC4 beta (transient receptor potential cation channel C4), mouse; experiment: positive allosteric modulators of mouse TRPC4, confirmation, cell-based, Fluo-4, HEK293 TRPC4beta/mu-opioid (AID 2555;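 active = primary screen hit whose calcium fluorescence ratio, in both repeats, exceeds the weak agonist control mean by 3 SD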); conditions: DAMGO EC20, Fluo-4 calcium flux, at 10 µM; active compounds read high
[5] = molecular target: Short transient receptor potential channel 4 (Mus musculus) (UniProt Q9QUQ5); experiment: inhibitors of mouse TRPC4 channel, confirmation, cell-based, Fluo4, HEK293 TRPC4beta/mu-opioid (AID 2636); conditions: DAMGO, Fluo4 calcium flux, at 10 µM; active compounds read high
Sequence of Short transient receptor potential channel 4 (Mus musculus) (Q9QUQ5 whole entry, looked up): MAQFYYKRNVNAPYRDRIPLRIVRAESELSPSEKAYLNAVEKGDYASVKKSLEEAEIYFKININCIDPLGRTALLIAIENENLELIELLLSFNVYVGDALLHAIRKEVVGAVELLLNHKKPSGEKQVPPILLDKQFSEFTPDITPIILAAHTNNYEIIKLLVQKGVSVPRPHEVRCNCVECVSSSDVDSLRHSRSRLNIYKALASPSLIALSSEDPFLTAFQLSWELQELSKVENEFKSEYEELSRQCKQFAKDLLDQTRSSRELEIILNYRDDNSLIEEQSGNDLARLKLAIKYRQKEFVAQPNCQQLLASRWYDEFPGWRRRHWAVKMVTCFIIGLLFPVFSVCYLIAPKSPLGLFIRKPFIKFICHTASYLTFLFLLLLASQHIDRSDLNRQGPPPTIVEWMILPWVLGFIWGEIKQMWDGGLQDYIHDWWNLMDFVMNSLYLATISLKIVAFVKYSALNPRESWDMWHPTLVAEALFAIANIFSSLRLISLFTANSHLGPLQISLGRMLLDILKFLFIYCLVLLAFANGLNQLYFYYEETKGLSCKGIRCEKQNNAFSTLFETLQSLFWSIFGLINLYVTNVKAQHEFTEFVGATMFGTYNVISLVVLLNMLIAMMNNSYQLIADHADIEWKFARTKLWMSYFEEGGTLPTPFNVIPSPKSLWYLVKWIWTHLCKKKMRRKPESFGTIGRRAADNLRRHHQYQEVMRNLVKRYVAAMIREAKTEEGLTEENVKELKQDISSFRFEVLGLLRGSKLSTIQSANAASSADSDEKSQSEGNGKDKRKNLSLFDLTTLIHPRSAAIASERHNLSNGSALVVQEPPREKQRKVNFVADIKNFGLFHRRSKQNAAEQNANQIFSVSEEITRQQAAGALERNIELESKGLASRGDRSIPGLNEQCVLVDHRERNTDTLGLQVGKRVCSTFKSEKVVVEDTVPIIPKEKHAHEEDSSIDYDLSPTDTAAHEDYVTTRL

[6] = molecular target: Short transient receptor potential channel 4 (Mus musculus) (UniProt Q9QUQ5); experiment: inhibitors of mouse TRPC4 channel, confirmation, cell-based, second round, Fluo4, HEK293 TRPC4beta/mu-opioid, 1 µM (AID 2637;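 active = calcium signal ratio cut to more than 3 SD under the fully stimulated control mean yet still positive, in both repeats and the primary screen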;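 as to inhibition: percent of integrated ratio relative to wells lacking test compound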); conditions: Fluo4 calcium flux, DAMGO, at 1 µM; active compounds read high
[7] = molecular target: Short transient receptor potential channel 4 (Mus musculus) (UniProt Q9QUQ5); experiment: mouse TRPC4 channel activators, dose response, cell-based, HEK293 TRPC4/mu-opioid, Fluo-4 calcium (AID 434937;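 active = primary screen activator hit with a dose response curve and TRPC4 channel activation at any tested dose; inactive = no activation, no dose response, or not a primary hit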)
[8] = molecular target: Short transient receptor potential channel 4 (Mus musculus) (UniProt Q9QUQ5); experiment: TRPC4 positive allosteric modulators, dose response, cell-based, HEK293 TRPC4/mu-opioid, Fluo-4 calcium, EC20 DAMGO (AID 434941;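 active = earlier screen potentiator hit that boosts the TRPC4 ion channel at some dose, with a dose response; inactive = no potentiation, no dose response, or not a prior hit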;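 also: calcium entry triggered by an EC20 dose of DAMGO at the co-expressed mu-opioid receptor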)
[9] = molecular target: Short transient receptor potential channel 6 (Mus musculus) (UniProt Q61143); experiment: inhibition of mouse TRPC6 channel, confirmation, selectivity assay for TRPC4 inhibitor project, cell-based, HEK293, membrane potential dye, duplicate (AID 434948;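 active = active in primary screen and both duplicates, each dropping signal beyond three positive-control SD with fluorescence still positive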); conditions: HEK293 TRPC6, membrane potential dye fluorescence, at 10 µM, stimulated with maximal-effect acetylcholine; active compounds read high
Sequence of Short transient receptor potential channel 6 (Mus musculus) (Q61143 whole entry, looked up): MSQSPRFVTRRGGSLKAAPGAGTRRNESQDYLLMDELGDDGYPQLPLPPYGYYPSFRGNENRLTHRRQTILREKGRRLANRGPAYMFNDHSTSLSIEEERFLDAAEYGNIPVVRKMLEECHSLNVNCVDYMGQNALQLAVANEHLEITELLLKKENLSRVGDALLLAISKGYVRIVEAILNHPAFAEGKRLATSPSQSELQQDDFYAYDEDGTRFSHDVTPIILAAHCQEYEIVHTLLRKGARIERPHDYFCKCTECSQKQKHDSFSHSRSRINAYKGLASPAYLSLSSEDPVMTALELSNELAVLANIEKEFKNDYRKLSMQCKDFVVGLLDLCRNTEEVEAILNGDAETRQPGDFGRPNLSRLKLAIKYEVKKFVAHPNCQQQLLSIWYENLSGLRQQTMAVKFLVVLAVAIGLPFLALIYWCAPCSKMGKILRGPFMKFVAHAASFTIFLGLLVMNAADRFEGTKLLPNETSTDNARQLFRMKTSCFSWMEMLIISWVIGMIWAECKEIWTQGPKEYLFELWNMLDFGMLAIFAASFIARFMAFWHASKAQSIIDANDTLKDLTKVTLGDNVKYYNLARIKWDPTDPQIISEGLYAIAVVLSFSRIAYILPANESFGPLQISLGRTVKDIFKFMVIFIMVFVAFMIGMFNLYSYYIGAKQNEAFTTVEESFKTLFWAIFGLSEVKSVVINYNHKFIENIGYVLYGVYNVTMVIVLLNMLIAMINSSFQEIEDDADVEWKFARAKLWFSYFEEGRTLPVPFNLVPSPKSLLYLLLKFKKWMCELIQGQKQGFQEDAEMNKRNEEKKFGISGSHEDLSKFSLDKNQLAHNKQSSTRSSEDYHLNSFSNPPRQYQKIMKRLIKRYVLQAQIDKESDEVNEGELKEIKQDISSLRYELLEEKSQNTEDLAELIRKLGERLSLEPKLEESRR

[10] = molecular target: Short transient receptor potential channel 6 (Mus musculus) (UniProt Q61143); experiment: activation of mouse TRPC6 channel, confirmation, selectivity assay for TRPC4 activator project, cell-based, HEK293, membrane potential dye, duplicate (AID 434950;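 active = membrane potential signal rise above negative control mean plus 3 SD in both duplicates, also active in the earlier TRPC4 screen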); conditions: HEK293 TRPC6, membrane potential fluorescence, at 10 µM; active compounds read high
[11] = molecular target: Short transient receptor potential channel 6 (Mus musculus) (UniProt Q61143); experiment: TRPC6 potentiation by TRPC4 potentiator hits, confirmation, selectivity assay for TRPC4 potentiator project, HEK293 cells, membrane potential dye, duplicate (AID 434952;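 active = compound raising the membrane signal above positive-control mean plus 3 SD in both repeats, and a primary screen hit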); conditions: HEK293 TRPC6, membrane potential dye fluorescence, at 10 µM, maximal acetylcholine added after compound; active compounds read high
[12] = molecular target: Short transient receptor potential channel 4 (Mus musculus) (UniProt Q9QUQ5); experiment: calcium flux activators in TRPC4/5HT1a cells, counter-screen for TRPC4 activator project, cell-based, second counter screen, HEK293 TRPC4/5HT1a, Fluo-4 (AID 434977;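 active = calcium signal rise above buffer-control mean plus 5 SD in both duplicates, and also a hit in the primary screen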); conditions: Fluo-4 calcium flux, at 10 µM; active compounds read high
[13] = calcium flux inhibitors in TRPC4/5HT1a cells, confirmation, counter-screen for TRPC4 inhibitor project, cell-based, second counter screen, HEK293 TRPC4/5HT1a, Fluo-4 (AID 434978;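 active = primary screen active whose calcium signal fell more than 3 SD beyond the full-serotonin control mean in both duplicate plates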); conditions: Fluo-4 calcium flux, at 10 µM, serotonin added to trigger calcium flux; active compounds read high
[14] = tested on: TRPC4 (mouse), co-expressed with 5HT1a in HEK293; experiment: calcium flux potentiators in TRPC4/5HT1a cells, confirmation, counter-screen for TRPC4 potentiator project, cell-based, second counter screen, HEK293 TRPC4/5HT1a, Fluo-4 (AID 434979;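 active = signal rise over 3 SD above mean of control wells given weak agonist, in both repeats and first screen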); conditions: Fluo-4 calcium flux, at 10 µM, serotonin added at its EC20 dose; active compounds read high
[15] = calcium flux activation in mu-opioid HEK293 cells, confirmation, counter-screen for TRPC4 activator project, cell-based, HEK293 mu-opioid receptor line (AID 449723;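 active = hit in primary screen, with calcium signal over 5 SD above buffer well mean in both duplicates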;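 also: counter screen cells carry the mu-opioid receptor alone and lack TRPC4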); conditions: Fluo-4 calcium fluorescence, at 10 µM; active compounds read high
[16] = calcium flux enhancement in mu-opioid HEK293 cells, confirmation, counter-screen for TRPC4 allosteric potentiator project, cell-based, HEK293 mu-opioid receptor line (AID 449724;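 active = calcium signal rise more than 3 SD above the low-dose agonist control mean, in both duplicate plates and the primary screen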); conditions: Fluo-4 calcium flux, at 10 µM, compound added before EC20 DAMGO stimulus; active compounds read high

Measured: inhibition

O=C(OC1C2CCC1C1CN(CCc3ccccc3)CC12)c1ccccc1 (stereo not given)
active: [6] 44%
inactive: all other assays above

Cc1ccc2nc(C)cc(Nc3ccc4c(c3)OCCO4)c2c1
active: [5] 90% | [9] 50%
inactive: all other assays above

CCN(CC)c1nc2ccccc2c(N)c1-c1ccccc1
active: [5] 89% | [9] 37.5% | [13] 33.1%
inactive: all other assays above

O=C(O)c1ccc(CSc2nc(-c3ccc(Cl)cc3)cc(C(F)(F)F)n2)cc1
active: [5] 77% | [13] 19.2%
inactive: all other assays above

CCCN1CN(Cc2ccco2)c2nc3ccccc3n2C1
active: [5] 96% | [6] 53% | [13] 25%
inactive: all other assays above

Cc1ccc(Sc2ccc(CO)cc2[N+](=O)[O-])cc1
active: [5] 98% | [13] 7.78%
inactive: all other assays above

Cc1cc(Cl)c2oc(C(=O)N(C)Cc3nccn3C)c(C)c2c1
active: [5] 84%
inactive: all other assays above

CC(C)(c1ccccc1)c1ccc(OCCCNCCO)cc1
active: [5] 79% | [13] 13.3%
inactive: all other assays above

CCOC(=O)CSc1nc2ccccc2c(=O)n1CC1CCCC1
active: [5] 84% | [13] 18.3%
inactive: all other assays above

COc1ccc(C)cc1N(C(=O)c1snc(C(N)=O)c1N)C(C(=O)NC1CCCCC1)c1ccc(C)o1 (stereo not given)
active: [5] 92% | [6] 72% | [13] 19.6%
inactive: all other assays above

CC(C)NCC(O)COCCOc1ccc(C(C)(C)C)cc1 (stereo not given)
active: [5] 97% | [6] 59% | [13] 28.6%
inactive: all other assays above

Cc1nn(-c2ccccc2)c(Cl)c1CN(C(=O)CCl)c1ccc(Cl)cc1
active: [5] 93% | [6] 69% | [13] 2.77%
inactive: all other assays above

Cc1cccc(CN2CCCC(C(=O)Nc3ccccc3Oc3cccnc3)C2)c1 (stereo not given)
active: [5] 92% | [13] 35.8%
inactive: all other assays above

CCOC(=O)c1c(NC(=O)C(C)Sc2nnc(C)c(=O)[nH]2)sc2c1CCCC2 (stereo not given)
active: [5] 77% | [6] 87% | [13] 28.1%
inactive: all other assays above

CN1/C(=C\C(=O)C[n+]2ccc3ccccc3c2)C(C)(C)c2ccccc21
active: [5] 96%
inactive: all other assays above
